Among the data in PubChem BioAssay (NCI) are growth values, retold here.

About 83,000 compounds went through this panel and 20% of them were active in at least one assay; those are over-represented in the sample as a whole.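 Testing used 96-well plates and a 48-hour single-concentration exposure. Example: -40 means 40% of the starting cells died.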 Unmarked numbers belong to inactive results. Activity calls are given as the source filed them. The calls were made as follows: active = growth percent below 10; inactive = the rest.

Common to all, as to assay: NCI-60 one-dose screen, 48 h (100 = growth as untreated, 0 = no growth, -100 = all killed)
Settings in all cases: 10 µM unless noted

Test [1] deals with NCI-H23 lung.
The subject of test [2] is NCI-H226 lung.
In test [3] the test system is NCI-H322M lung.
In test [4] the test system is HOP-62 NSCLC.
The test system of test [5] is NCI-H460 lung.
In test [6] the test system is HOP-92 NSCLC.
Test [7] relates to NCI-H522 lung.
For test [8], the system named is A549/ATCC NSCLC.
Test [9] has as its system 786-0 renal.
In test [10] the test system is COLO 205 colon.

Regarding `CN(C)CCCC1(c2ccc(F)cc2)OCc2cc(-c3ccc(C(F)(F)F)nc3)ccc21` (stereo not given), the growth is 80.6% in test [1]; 90.6% in [2]; 84.7% in test [3]; 83.3% in test [4]; 72.9% in test [5]; 51.1% in test [6]. Also, the growth in [7] was 74.7%; in [8], 71.4%; in test [9] it was 72.7%; in [10], 60.7%.

Turning to `Cc1ccccc1-c1nc(C(Cl)Cl)nc2cc(-c3ccccc3)nn12`, the growth in test [1] is 50.4%; in test [2], 75.3%; in test [3], 86.3%; in [4], 54.9%; in test [5], 81.5%; in test [6], 45.8%. The growth in [7] is 82.8%; in test [8], 25.1%; in test [9] it was 93.7%; in [10], 41.7%.

As for `O=C1c2cccc3cccc(c23)C(=O)N1CC#Cc1ccc2c3c(cccc13)C(=O)N(CCO)C2=O`, the growth is 81% in test [1]; 91.9% in [2]; 94.9% in [3]; 84.5% in test [4]; 95.8% in [5]; 86.4% in test [6]. Moreover, the growth in test [7] was 92%; in test [8], 97.3%; in test [9] it was 98.1%; in test [10], 118%.

Consider `Nc1c(Cl)cc(N=Nc2ccccc2)cc1Cl`, for which the growth is 88% in test [1]; 55.2% in test [2]; 86.7% in test [3]; 91.4% in test [4]; 65.1% in [5]; 57.7% in [6]. Moreover, the growth is 96.8% in [7], 88.2% in test [8], 101% in [9] and 97.5% in [10].

`Nc1c2c(nc3ccc(Br)cc13)CC(c1ccccc1)CC2=O` (stereo not given): the growth in [1] was 37.7%; in test [2] it was 71.2%; in test [3], 49.1%; in test [4] it was 48.9%; in test [5], 17.1%; in test [6] it was 77.9%. The growth is 35.6% in test [7], 48.5% in test [8], 49.6% in [9] and 18.6% in test [10].

In the case of `CC(C)=CCC/C(C)=C/CC/C(C)=C/CC/C(C)=C/CSC[C@H](NC(=O)CCCCCN1CCN(C)CC1)C(=O)NC1CCCCC1`, the growth in test [1] is 73%; in test [2], 95.8%; in [3] it was 89.8%; in test [4] it was 85.6%; in test [5] it was -7.73% (active); in test [6], 76.4%. Besides, the growth in test [7] is 85%; in test [8], 71.7%; in test [9], 83.7%; in test [10], 8.86% (active).

As to `CC[C@]12C=CCN3CC[C@@]4(c5cc([C@H]6CCC(=O)N6)c(OC)cc5N(C)[C@H]4[C@@](O)(C(=O)OC)[C@@H]1OC(C)=O)[C@@H]32`, the growth was 100% [2.5 µM] in test [1]; 92.7% [2.5 µM] in test [2]; 99.8% [2.5 µM] in test [3]; 98.1% [2.5 µM] in [4]; 107% [2.5 µM] in [5]; 98.5% [2.5 µM] in [6]. The growth was 93% [2.5 µM] in test [7], 100% [2.5 µM] in test [8], 104% [2.5 µM] in test [9] and 108% [2.5 µM] in test [10].

As to `CCCCn1c(-c2ccc(O)cc2)cn2c3c(=O)[nH]c(=O)n(C)c3nc12`, the growth is 82.2% in test [1]; 85% in [2]; 119% in test [3]; 82% in test [4]; 68.6% in test [5]; 43.1% in [6]. Further, the growth was 30.9% in [7], 75% in test [8], 88.8% in test [9] and 89.9% in test [10].

For `COc1ccc(-c2cc(/C=C/C(=O)c3ccc(N)cc3)[nH]n2)cc1`, the growth in [1] was 27.3%; in test [2], 24.5%; in [3] it was 12.4%; in test [4] it was 15.4%; in [5], -50% (active); in test [6] it was 73.6%. Besides, the growth in [7] is -24.3% (active); in test [8], 18.6%; in test [9] it was 17.8%; in test [10] it was 7.56% (active).

Regarding `N=c1ccc2nc3c(cc(N)c4ccccc43)oc-2c1`, the growth was -80.4% (active) in [1]; -61.3% (active) in [2]; -34.2% (active) in test [3]; -97.7% (active) in test [4]; -77.3% (active) in [5]; 21.7% in test [6]. Further, the growth in test [7] is -70.1% (active); in [8], -44% (active); in [9] it was -90.7% (active); in test [10], -100% (active).

For `COC1=C(Br)C(=O)C(OC)=C(Br)C1=O`, the growth in [1] is 105%; in test [2] it was 102%; in [3], 98.1%; in [4], 111%; in test [5], 106%; in test [6], 153%. Also, the growth in test [7] is 86.3%; in [8], 102%; in [9] it was 103%; in test [10], 110%.

As to `Cc1cc(N(CCCNc2ccnc3cc(Cl)ccc23)Cc2ccco2)nc(N2CCN(C)CC2)n1`, the growth in test [1] is 66%; in test [2] it was 88.3%; in test [3] it was 64.2%; in [4], 48.2%; in test [5] it was 28.4%; in [6], 79.9%. The growth in [7] is 82.1%; in [8], 45%; in [9] it was 59%; in [10] it was -21.2% (active).

As to `CC(=O)OCCCCCCn1c2ccccc2c2c3c(c4c5ccccc5n(C)c4c21)C(=O)N(O)C3=O`, the growth was 68% in [1]; 63.7% in [2]; 77.4% in test [3]; 58.7% in test [4]; 48.1% in test [5]; 101% in test [6]. In addition, the growth in test [7] is 50.4%; in test [8], 94.5%; in [9] it was 88%; in test [10] it was 70.1%.
